Our source for the inhibition values is PubChem BioAssay AID1259343 (VanderVen Lab, College of Veterinary Medicine, Cornell …, 2017).

In all, about 6,200 compounds went through this assay and about 2,900 (47%) were called active. No stated cut-off is given here; in the data, active means inhibition above about 50%; inactive means the rest. So high a share suggests a set chosen from earlier hits. This is one part of the list.

This assay is described as follows: Mycobacterium tuberculosis growth inhibition, primary screen (AID 1259343). To be noted: inhibition: at 10 µM, active compounds read high; outcome: 10 uM.
As for `O=C(NCCc1ccco1)c1ccc(Br)cc1F`, the inhibition (as a rule, the change of the read-out against control, counted positive when it falls) was 5.5% (inactive). The figure for `O=S(=O)(NCc1ccc2c(c1)OCO2)c1ccc(F)c(C(F)(F)F)c1` is 26.9% (inactive). For `O=C(CCl)N1CCN(Cc2c(F)cccc2Cl)CC1`, the inhibition is 66.2% (active). The entry for `O=C(O)c1c[nH]c2c(ccc3ccccc32)c1=O` is “inactive”. The same measure for `CN=c1scc(-c2cccc(Br)c2)n1N=Cc1cccc(O)c1O`: 17.2% (inactive); for `C=CCSc1nnc(COc2ccccc2)o1`: 95.2% (active); for `Cc1cc(NC(=O)C23CC4CC(CC(C4)C2)C3)n(-c2nc(C)c(C)c(=O)[nH]2)n1`: 14.6% (inactive). The figure for `CCCSc1nnc(NCc2ccc(OC)cc2)s1` is 33.5% (inactive).

Regarding `Cc1cc(=O)[nH]c(-n2nc(C)cc2NC(=O)c2snnc2C)n1`, the inhibition is 99.6% (active). The figure for `CC(C)(C)C(=O)Nc1nc(-c2cccc(Br)c2)cs1` is 57.1% (active). As to `Cc1c(C(=O)NC(C)c2cccc(Cl)c2)oc2c1C(=O)CCC2` (stereo not drawn), the inhibition is 1.37% (inactive).

For `COc1cccc(Nc2nc(C(N)COCc3ccccc3)cs2)n1` (stereo not drawn), the inhibition was 64.3% (active). The figure for `CCCc1cc(=O)[nH]c(-n2nc(C)cc2NC(=O)CCc2ccc(OC)cc2)n1` is 101% (active). The same measure for `O=C(NCc1ccc(OCC2CC2)nc1)c1cccc2cn[nH]c12`: 79.9% (active); for `CCCn1nnnc1NCc1cccn1C`: 1.45% (inactive); for `O=C1NC(=S)SC1=Cc1ccccc1OC(F)F`: 81.1% (active).

As for `O=C(O)c1ccc(Oc2cc(Cl)ccc2Cl)cc1`, the inhibition was 45.5% (inactive). The same measure for `Cc1ccc(SCC(=O)NC23CC4CC(CC(C4)C2)C3)cc1C`: -43.9% (inactive); for `Cc1[nH]nc(C(=O)N(Cc2cccc(F)c2)CC2CCCO2)c1Br` (stereo not drawn): -6.44% (inactive); for `O=C(Nc1cccc([N+](=O)[O-])c1)C1COc2ccccc2O1` (stereo not drawn): 97.2% (active). The same measure for `COc1ccc(-n2nnc3c(SCc4cccc(Cl)c4)ncnc32)cc1`: -33.7% (inactive); for `NC(Cc1cnc[nH]1)C(=O)Nc1ccc2ccccc2c1` (stereo not drawn): 72.9% (active). The figure for `COc1cccc(-c2cc(N)c(=O)n(Cc3ccc(C(F)(F)F)cc3)n2)c1` is 22.8% (inactive); for `O=S(=O)(NCc1ccc(Cl)cc1)N1CCCCCC1` it is 10.6% (inactive); for `Cn1cnnc1SCC(=O)Nc1ccc2c(c1)OC(F)(F)O2` it is 16.7% (inactive). As to `O=c1oc2c(-c3ccc(Br)cc3)cc(O)cc2s1`, the inhibition was 48.6% (inactive). The same measure for `CC1Oc2ccccc2C=C1/C=N\Nc1nc2ccccc2[nH]1` (stereo not drawn): 94.2% (active); for `COc1ccc(-c2noc(CN3CCC(c4nc5ccccc5o4)CC3)n2)cc1`: 81.3% (active); for `Cc1nc(-n2nc(C3CC3)cc2NC(=O)c2ccccc2F)[nH]c(=O)c1C`: -15.9% (inactive). The same measure for `COC(F)(C(=O)Nc1ccc(C)c(Br)c1)C(F)(F)F` (stereo not drawn): 56.7% (active); for `CCCc1nc(N2C[C@@H]3[C@H](C2)[C@H]2CC[C@@H]3O2)no1`: -30.4% (inactive). Consider `Cc1cc(C)cc(NC(=O)CCC(=O)c2ccc3ccccc3c2)c1`, for which the inhibition was 72.2% (active). Regarding `CCc1ccc(N2C(=O)C3N=NN(Cc4ccc(C)cc4)C3C2=O)cc1` (stereo not drawn), the inhibition was 60.1% (active). Regarding `CCOc1ccc(OCCCOc2ccccc2Br)cc1`, the inhibition is 95.2% (active).

Take `COc1ccc(CCc2nnc(CCC(=O)N3CCC(c4ccc(F)cc4)C3)o2)cc1` (stereo not drawn): the inhibition is 15.2% (inactive). The same measure for `c1cncc(COC2CCCN(Cc3nc(-c4ccc5c(c4)OCO5)no3)C2)c1` (stereo not drawn): 75.8% (active); for `Cc1ccc(-c2noc(COc3ccc(C(C)C)cc3)n2)cc1`: 95.7% (active). `c1ccc(-c2noc(CN3CCCC(c4ccccc4)C3)n2)cc1` (stereo not drawn): the inhibition entry is “inactive”.

As for `N#Cc1ccc(CON=Cc2ccccc2OC(F)F)cc1`, the inhibition was 52.2% (active). The figure for `Oc1c(-c2ccccn2)sc2ccccc12` is 90.9% (active). For the molecule `COC(=O)c1ccc2c(c1)S(=O)(=O)N(C1CCCCC1C)C2=O` (stereo not drawn), the inhibition is 81.4% (active).

As to `CC(NC(=O)c1c(O)nc2sccn2c1=O)c1ccccc1` (stereo not drawn), the inhibition was 90.9% (active).

For `O=C(CC1CCCCC1)NCc1ccn(-c2ccccc2F)n1`, the inhibition is 25.1% (inactive). The figure for `CCCc1cc(=O)[nH]c(-n2nc(C)cc2NC(=O)C2CC2)n1` is 101% (active); for `CC(=O)Oc1ccc(CN2C(=O)C(CCc3ccccc3)ON=C2c2cnccn2)cc1` (stereo not drawn) it is 41.4% (inactive); for `Cc1cc(C)n2c(NCc3ccccc3)c(-c3ccc(Cl)cc3)nc2c1` it is 51.4% (active). The same measure for `CCN1CCc2c(sc(NC(=O)c3ccc(C(C)=O)cc3)c2-c2nc3ccccc3s2)C1`: 5.96% (inactive); for `Oc1ccc2ccccc2c1C=NNC1=NCCC1`: 27.5% (inactive); for `C(=NC1=NN(c2ccccc2)CC1)c1ccccc1`: 54% (active). The same measure for `c1ccc2c(c1)CCN(c1ncnc3c1oc1ccccc13)C2`: 19.2% (inactive); for `CCCCn1nc(C)c(C(=O)Nc2cc(C)ccc2F)c1Cl`: 60.1% (active).

Consider `COc1cccc(-c2ccc(=O)n(Cc3cccc(F)c3)n2)c1`, for which the inhibition was 22.1% (inactive).

For `COc1cccc2c1C(=O)c1c(O)c3c(c(O)c1C2=O)C[C@@](O)(C(C)=O)C[C@@H]3O[C@H]1C[C@H](N)[C@H](O)[C@H](C)O1`, the inhibition was 38.2% (inactive). The same measure for `CCOc1ccc(OCCOc2ccccc2)cc1`: 92.8% (active); for `CN(Cc1nnc(-c2ccc(F)cc2)o1)C1C2CCOC2C1(C)C` (stereo not drawn): 21.1% (inactive); for `Fc1ccc(CSc2ncnc3c2nnn3Cc2ccc(F)cc2)cc1`: -6.41% (inactive). The same measure for `CCc1ccc(S(=O)(=O)N2CCC(CO)(Cc3ccc(OC)cc3)CC2)s1`: 15.3% (inactive); for `COc1cccc(-c2ccc(NC(=O)C3CCCN(Cc4cnc(N(C)C)s4)C3)cc2)c1` (stereo not drawn): 48.7% (inactive). The same measure for `c1ccc(-n2nnc3c(SCc4cccnc4)ncnc32)cc1`: 61.4% (active); for `Clc1ccc(Cl)c(SCCc2ccccn2)c1`: 73.3% (active). As to `O=c1ccc(-c2ccc3c(c2)OCO3)nn1Cc1cccc2ccccc12`, the inhibition is -9.21% (inactive). The same measure for `O=C(NCCCc1ccccc1)c1cc(=O)c(OCc2ccc(F)cc2)co1`: 99.9% (active); for `CCc1ccc(C(C)NC(=O)c2ccc(S(=O)(=O)C(F)F)cc2)cc1` (stereo not drawn): -35.3% (inactive).

As for `Cc1csc(NC(=O)c2ccnc(N(C)C)c2)n1`, the inhibition is -4.65% (inactive). Consider `Cc1cc(C(=O)Nc2ccn(-c3ccccc3)n2)c(C)o1`, for which the inhibition was 59.6% (active). The figure for `OC(CN1CCCCCC1)CN1c2ccccc2Sc2ccccc21` (stereo not drawn) is 40.6% (inactive). The figure for `Cc1ccc(Cc2nc(CSCCc3ccccc3)cs2)cc1` is 63.4% (active). The figure for `CN=c1scc(-c2ccc(F)cc2)n1N=Cc1cccc(C(F)(F)F)c1` is -44.1% (inactive); for `O=C(COc1ccc2oc3c(c2c1)CCCC3)NCc1cccnc1` it is -6.78% (inactive).

For `O=C(NCCO)c1ccc(OCc2ccc(Cl)s2)cc1`, the inhibition was -5.18% (inactive). `O=C(NNC(=O)c1ccc(COc2ccccc2)o1)c1ccco1`: the inhibition was 59.7% (active). The same measure for `Cc1ccc(C(O)c2ncc(-c3cccc(F)c3)[nH]2)cc1` (stereo not drawn): 11.8% (inactive); for `Cc1cc(N)n(-c2nc3c(cnn3-c3ccc(C)c(C)c3)c(=O)[nH]2)n1`: 33.8% (inactive); for `O=C(CN1CCN(CCC23CC4CC(CC(C4)C2)C3)CC1)N1CCCCC1`: 9.26% (inactive). In the case of `C/C=C/c1c(F)c(F)c(Oc2ccc(C=O)cc2)c(F)c1F`, the inhibition was 88.6% (active). Regarding `Cc1cc(C)nc(NN=Cc2cc(Br)cc(Br)c2O)n1`, the inhibition is 102% (active). The figure for `COc1ccc(-n2nc([N+](=O)[O-])c(=NCCC3=CCCCC3)n2O)cc1` is 95.6% (active).

For `CN(CCCOc1ccccc1Cl)S(=O)(=O)NCc1ccccc1`, the inhibition was 56.2% (active).

On to `COc1ccc(OCCOc2ccc(C)cc2)cc1`, for which the inhibition result was “inactive”. On to `CN(CCCC1CCCC1)C(=O)c1cnon1`, for which the inhibition is 12.9% (inactive). The same measure for `Cc1nn(C)c(C)c1C(=O)NNc1cccc(Cl)c1`: -9.93% (inactive); for `OC(c1ccc(Cl)cc1)c1ncc(-c2cccc(F)c2)[nH]1` (stereo not drawn): 8.73% (inactive). The figure for `O=C(N=C1N=C2C=CC(Br)=CN2Cc2ccccc21)c1ccccn1` is 10.5% (inactive); for `CCC(CO)NC(=S)N=P(c1ccccc1)(N(CC)CC)N(CC)CC` (stereo not drawn) it is 81.6% (active); for `OCc1ccc(Oc2ccc(Br)cc2)c(F)c1` it is 94.1% (active). On to `NC(=S)NN=Cc1ccc(-c2nc3ccccc3s2)o1`, for which the inhibition is 67.3% (active).

`CCCCSc1n[nH]c(=S)s1`: the inhibition was -27% (inactive).

In the case of `O=C(COc1ccc(Cl)c2ccccc12)NCC(F)(F)F`, the inhibition was 17.8% (inactive). As to `O=C(O)c1ccc(Oc2cccc(Br)c2)cc1`, the inhibition was 91.5% (active).

For `FC(F)(F)c1ccnc(NCC2COc3ccccc3O2)n1` (stereo not drawn), the inhibition is 96.6% (active). Take `Cc1ccc(OCCN(C)Cc2nc(-c3cccc(Cl)c3)no2)cc1`: the inhibition was 35% (inactive). With `O=C(NCCc1ccco1)c1ccc(C2SCCS2)cc1`, the inhibition is 77.9% (active).

As to `CCCCOc1ccc(C(=O)Nc2cc(C)nn2-c2nc(CCC)cc(=O)[nH]2)cc1`, the inhibition is 101% (active).

Take `Fc1ccc(SCCc2ccncc2)cc1`: the inhibition was 57.7% (active). The figure for `NC(=O)COc1cccc(CN2CCCSc3ccccc32)c1` is 35.4% (inactive). The same measure for `Cc1ccc(S(=O)(=O)NC(c2cccs2)C2CC2)cc1C` (stereo not drawn): 37.1% (inactive). The same measure for `O=C1Nc2ncccc2Oc2cc(F)cc(O)c21`: 81.3% (active); for `Cc1cc(C(=O)Nc2ccc(OC(F)F)c(Cl)c2)on1`: 91.1% (active).
